Screens as filed in PubChem.
GRIN3A LBD mod: modulators (binders) of human NR3A ligand-binding domain; actives 2.5% (n = 340,000); Tm shift relative to glycine control, % at 25 µM; NR3A LBD differential scanning fluorimetry, Tm shift; 0% = protein alone, 100% = glycine-bound protein;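 active means melting temperature shift of at least 10% of the positive control shift, at one fixed dose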
MPTP block: inhibitors of mitochondrial permeability transition pore; actives 1.4% (n = 360,000); inhibition, % at 10 µM; isolated mouse mitochondria, Ca2+ swelling absorbance, 30 min;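 active means inhibition of 50% or more, scaled per plate between neutral and stimulator controls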
rCAG binder: molecules binding r(CAG) RNA repeats; inhibition, % at 3 µM; r(CAG) RNA repeat, TO-PRO-1 dye displacement fluorescence; AID 651821; actives 1.3% (n = 370,000);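 active means inhibition above the plate cutoff, the mean of all test compounds on that plate plus 3 SD, cut at about 35% in these data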;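 further: higher means more dye released from RNA so lower well fluorescence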
FAS TE block: FAS thioesterase (human) inhibition; P49327; recombinant FAS-TE, OMFH fluorogenic substrate, fluorescence endpoint; inhibition, % at 15 µM; actives 0.67% (n = 360,000); AID 602261;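 active means compounds whose normalised, plate-corrected inhibition of enzyme fluorescence in the single-dose primary screen is 50% or more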
Target sequence (P49327 whole entry, looked up): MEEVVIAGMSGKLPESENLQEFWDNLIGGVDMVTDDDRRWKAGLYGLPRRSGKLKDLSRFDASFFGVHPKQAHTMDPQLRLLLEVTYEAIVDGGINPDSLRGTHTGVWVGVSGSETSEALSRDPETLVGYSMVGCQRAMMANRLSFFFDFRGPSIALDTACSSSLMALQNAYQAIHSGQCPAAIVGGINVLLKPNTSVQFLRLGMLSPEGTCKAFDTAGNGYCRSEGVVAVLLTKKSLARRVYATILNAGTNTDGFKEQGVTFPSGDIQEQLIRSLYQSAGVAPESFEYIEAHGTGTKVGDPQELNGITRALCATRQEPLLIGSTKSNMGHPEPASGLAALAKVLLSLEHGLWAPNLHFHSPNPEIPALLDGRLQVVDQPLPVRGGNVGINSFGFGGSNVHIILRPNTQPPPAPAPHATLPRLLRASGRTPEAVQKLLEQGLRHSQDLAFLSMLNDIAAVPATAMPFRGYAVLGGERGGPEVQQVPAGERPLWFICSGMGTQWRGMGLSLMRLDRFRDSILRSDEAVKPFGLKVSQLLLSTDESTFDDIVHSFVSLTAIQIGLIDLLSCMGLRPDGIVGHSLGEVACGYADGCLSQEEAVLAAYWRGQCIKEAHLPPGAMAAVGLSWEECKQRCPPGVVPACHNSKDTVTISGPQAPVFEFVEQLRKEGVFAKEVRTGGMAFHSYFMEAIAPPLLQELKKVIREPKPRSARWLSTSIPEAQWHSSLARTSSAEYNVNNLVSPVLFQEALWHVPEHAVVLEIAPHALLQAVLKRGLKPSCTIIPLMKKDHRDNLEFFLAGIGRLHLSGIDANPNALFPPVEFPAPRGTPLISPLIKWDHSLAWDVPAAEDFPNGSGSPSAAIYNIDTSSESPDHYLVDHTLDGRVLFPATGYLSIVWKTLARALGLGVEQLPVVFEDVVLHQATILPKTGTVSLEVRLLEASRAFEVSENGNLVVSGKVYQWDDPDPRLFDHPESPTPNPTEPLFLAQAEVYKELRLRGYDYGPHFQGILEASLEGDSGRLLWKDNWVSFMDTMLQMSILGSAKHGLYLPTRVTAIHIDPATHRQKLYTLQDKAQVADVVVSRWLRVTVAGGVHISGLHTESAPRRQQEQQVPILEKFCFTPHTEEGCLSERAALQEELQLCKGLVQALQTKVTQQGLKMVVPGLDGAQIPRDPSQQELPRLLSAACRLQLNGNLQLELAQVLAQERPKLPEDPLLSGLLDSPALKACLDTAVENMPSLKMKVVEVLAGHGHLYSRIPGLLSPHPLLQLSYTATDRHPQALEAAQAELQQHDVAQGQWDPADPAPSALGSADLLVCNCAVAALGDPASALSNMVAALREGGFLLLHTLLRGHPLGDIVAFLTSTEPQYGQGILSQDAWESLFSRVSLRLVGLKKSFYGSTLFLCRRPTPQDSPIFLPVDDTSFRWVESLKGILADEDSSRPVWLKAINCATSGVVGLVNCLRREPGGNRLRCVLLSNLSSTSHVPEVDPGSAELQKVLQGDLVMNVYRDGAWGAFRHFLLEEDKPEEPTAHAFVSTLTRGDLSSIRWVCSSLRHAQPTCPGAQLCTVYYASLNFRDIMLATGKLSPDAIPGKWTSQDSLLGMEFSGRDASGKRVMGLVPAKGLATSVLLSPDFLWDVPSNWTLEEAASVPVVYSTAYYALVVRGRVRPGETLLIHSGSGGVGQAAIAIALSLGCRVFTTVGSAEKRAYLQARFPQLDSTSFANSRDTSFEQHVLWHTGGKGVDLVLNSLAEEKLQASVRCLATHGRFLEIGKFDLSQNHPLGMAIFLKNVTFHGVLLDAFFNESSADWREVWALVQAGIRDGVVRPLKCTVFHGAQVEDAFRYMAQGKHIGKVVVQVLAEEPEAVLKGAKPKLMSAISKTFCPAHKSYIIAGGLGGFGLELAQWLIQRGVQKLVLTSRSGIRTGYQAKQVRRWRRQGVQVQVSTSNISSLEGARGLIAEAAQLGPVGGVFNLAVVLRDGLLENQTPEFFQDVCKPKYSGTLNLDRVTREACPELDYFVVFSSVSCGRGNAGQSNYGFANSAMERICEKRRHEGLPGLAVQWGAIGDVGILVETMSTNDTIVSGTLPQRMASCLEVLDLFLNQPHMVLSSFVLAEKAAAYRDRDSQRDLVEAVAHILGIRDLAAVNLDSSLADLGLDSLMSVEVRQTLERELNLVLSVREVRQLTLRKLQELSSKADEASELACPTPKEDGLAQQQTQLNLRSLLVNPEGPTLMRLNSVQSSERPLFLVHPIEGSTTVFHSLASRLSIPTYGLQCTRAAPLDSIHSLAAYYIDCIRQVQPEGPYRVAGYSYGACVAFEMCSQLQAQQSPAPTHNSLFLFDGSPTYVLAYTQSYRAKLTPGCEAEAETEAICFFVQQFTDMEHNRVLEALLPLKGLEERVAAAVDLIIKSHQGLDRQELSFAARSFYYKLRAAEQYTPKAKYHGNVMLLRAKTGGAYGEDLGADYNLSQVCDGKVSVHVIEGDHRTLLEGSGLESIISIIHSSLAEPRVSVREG
Myeloid diff 2: promotes myeloid progenitor differentiation; ER-HoxA9 myeloid progenitors, lysozyme-GFP differentiation, flow cytometry; actives 1% (n = 360,000); calls only at 10 µM; AID 624256;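 active means normalized GFP-positive differentiation at or above the plate's own cutoff, the solvent-only control mean plus 3 SD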;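 further: cells exposed to compound for four days before flow analysis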
MPTP counter: membrane potential counter-screen of mitochondrial pore inhibitors | shares compounds with MPTP block | actives 78% (n = 5,000) | isolated mitochondria, Rhodamine 123 fluorescence | inhibition, % at 10 µM; in the data active means inhibition above about 22%
MPTP swell DR: dose response confirmation of mitochondrial permeability transition pore inhibitors; shares compounds with MPTP block; isolated mitochondria swelling, absorbance; IC50, µM; actives 58% (n = 780); in the data active means IC50 below about 20 µM
MPTP counter DR: counter-screen for mitochondrial permeability transition pore inhibitors, dose response; isolated mitochondria counterscreen, fluorescence read-out; actives 49% (n = 780); IC50, µM; shares compounds with MPTP block; in the data active means IC50 below about 80 µM
Hits are given with their value. This is a sample that favours compounds with a hit; in the whole collection about 5.7% have one here.

Screening CC1=CC(=O)C=C(C)C1=NOS(=O)(=O)c1ccccc1 returned GRIN3A LBD mod inactive, MPTP block 103, rCAG binder inactive, FAS TE block inactive, Myeloid diff 2 inconclusive and MPTP counter 90.
For O=C(N[C@@H](Cc1cccnc1)C(=O)N1CCC[C@H]1C(=O)NC1CCCC1)C1CC1 the results were rCAG binder inactive.
Screening O=C(Nc1ccncc1)C1(c2ccccc2)CCCC1 returned GRIN3A LBD mod inactive, MPTP block inactive, rCAG binder inactive, FAS TE block inactive and Myeloid diff 2 inactive.
`Cc1cc(/C=C2/SC(=S)N(c3cccc(Cl)c3)C2=O)c(C)n1-c1cccnc1` gave GRIN3A LBD mod inactive, MPTP block 63, rCAG binder inactive, FAS TE block inactive, Myeloid diff 2 active and MPTP counter 78.
`COc1ccccc1-c1nc(SCC(=O)Nc2cc(C)on2)c2c(=O)n(C)c(=O)n(C)c2n1` gave GRIN3A LBD mod inactive, MPTP block inactive, rCAG binder inactive, FAS TE block inactive and Myeloid diff 2 inactive.
For CCCOC(=O)c1ccc(OCC(O)Cn2c(C)nc3ccccc32)cc1 (centres undefined) the results were GRIN3A LBD mod inactive, MPTP block 53, rCAG binder inactive, FAS TE block inactive, Myeloid diff 2 inactive and MPTP counter 103.
Screening CN1C(=O)/C(=C\c2cccc(OCc3ccccc3)c2)SC1=S returned GRIN3A LBD mod inactive, MPTP block inactive, rCAG binder inactive, FAS TE block inactive and Myeloid diff 2 inactive.
`CCn1c(-c2ccco2)nc2ccccc21` gave GRIN3A LBD mod inactive, MPTP block 92, rCAG binder inactive, FAS TE block inactive, Myeloid diff 2 inactive, MPTP counter inactive, MPTP swell DR 8.7 and MPTP counter DR inactive.
Screening COc1cccc(NC(=O)NC2CCCCN(Cc3ccccc3C)C2=O)c1 (centres undefined) returned rCAG binder inactive.
`Cc1ccc(SCCC(=O)N/N=C/c2ccccc2O)cc1` gave GRIN3A LBD mod inactive, MPTP block 52.2, rCAG binder inactive, FAS TE block inactive, Myeloid diff 2 inactive and MPTP counter 44.6.
Screening O=C(CSc1nc(-c2ccco2)cc(C(F)(F)F)n1)Nc1ccc(C(=O)N2CCCCC2)cc1 returned GRIN3A LBD mod inactive, MPTP block 54, rCAG binder inactive, FAS TE block inactive, Myeloid diff 2 inactive and MPTP counter 92.
CCOC(=O)[C@@]12CCC3=C1N(CCC3)C(=O)[C@H](CC(=O)N1CCOCC1)C2 was read as rCAG binder inactive.
For Cc1ccccc1NC(=O)CCC(=O)N/N=C/c1ccncc1 the results were GRIN3A LBD mod inactive, MPTP block inactive, rCAG binder inactive, FAS TE block inactive and Myeloid diff 2 inactive.
For Cc1nn(-c2cc(C(F)(F)F)ccc2Cl)c2nc(C(Cl)(Cl)Cl)[nH]c(=O)c12 the results were GRIN3A LBD mod inactive, MPTP block 78, rCAG binder inactive, FAS TE block inactive, Myeloid diff 2 inactive and MPTP counter 82.
`CCOC(=O)C(=CNc1ccc2c(c1)c1ccccc1n2CC)C(=O)OCC` gave GRIN3A LBD mod inactive, MPTP block inactive, rCAG binder inactive, FAS TE block inactive and Myeloid diff 2 inactive.
CCN1CCN(CCNC(=O)c2ccc3nc(-c4cccc(C)c4)c(-c4cccc(C)c4)nc3c2)CC1 was read as GRIN3A LBD mod inactive, MPTP block 96, rCAG binder inactive, FAS TE block inactive, Myeloid diff 2 inactive and MPTP counter inactive.
For CC(C)N1CC2(CC(c3ccccc3C(F)(F)F)=NO2)CN1C(=O)c1ccco1 (centres undefined) the results were MPTP block inactive, rCAG binder inactive, FAS TE block inactive and Myeloid diff 2 inactive.
COC(=O)C1CN(CCc2ccccc2)CCS(=O)(=O)N1Cc1ccccc1F (centres undefined) was read as rCAG binder inactive.
Screening N#Cc1cc(C(=O)c2cc(Br)ccc2O)cn(C2CCCCC2)c1=O returned GRIN3A LBD mod inactive, MPTP block 94, rCAG binder inactive, FAS TE block inactive, Myeloid diff 2 inactive and MPTP counter 82.
Screening Cc1ccc(NC(=O)CNc2ccc(Cl)c(Cl)c2)cc1S(=O)(=O)N(C)C returned GRIN3A LBD mod 19.1, MPTP block 96.4, rCAG binder inactive, FAS TE block inactive, Myeloid diff 2 inactive and MPTP counter 93.7.
`Cc1ccc(COC(=O)c2nn(C)c(=O)c3ccccc23)cc1` gave GRIN3A LBD mod inactive, MPTP block 55, rCAG binder inactive, FAS TE block inactive, Myeloid diff 2 inactive and MPTP counter 34.
`Cc1cccc(C)c1-n1c(C)cc(/C=N/NC(=O)CSc2ncccn2)c1C` gave GRIN3A LBD mod inactive, MPTP block 89, rCAG binder inactive, FAS TE block inactive, Myeloid diff 2 inactive, MPTP counter inactive, MPTP swell DR inactive and MPTP counter DR 50.
For O=C(NC(NC1CCS(=O)(=O)C1)C(Cl)(Cl)Cl)c1ccc(Br)cc1 (centres undefined) the results were GRIN3A LBD mod inactive, MPTP block 91, rCAG binder inactive, FAS TE block inactive, Myeloid diff 2 inactive and MPTP counter 102.
Screening Cc1cccc(C(=O)N[C@H](C(=O)Nc2ccc(S(=O)(=O)NC3=NCCCCC3)cc2)C(C)C)c1 returned GRIN3A LBD mod inactive, MPTP block inactive, rCAG binder inactive, FAS TE block inactive and Myeloid diff 2 inactive.
Screening COc1ccc(C(=O)C2CCCN(Cc3cccn3-c3ccc(Cl)cn3)C2)c(OC)c1 (centres undefined) returned GRIN3A LBD mod inactive, MPTP block 76, rCAG binder inactive, FAS TE block inactive, Myeloid diff 2 inactive and MPTP counter 99.
`CN1/C(=C/C=C(C#N)C#N)C(C)(C)c2ccccc21` gave GRIN3A LBD mod inactive, MPTP block inactive, rCAG binder inactive, FAS TE block inactive and Myeloid diff 2 inactive.
CC1CCCN(c2nc3ccccc3nc2C(C#N)S(=O)(=O)c2ccccc2)C1 (centres undefined) was read as GRIN3A LBD mod inactive, MPTP block 82, rCAG binder inactive, FAS TE block inactive, Myeloid diff 2 inactive and MPTP counter 83.
For Cc1cccc(C)c1N1CCN(C(c2cc3ccccc3o2)c2nnnn2C(C)(C)C)CC1 (centres undefined) the results were MPTP block 87, FAS TE block inactive, Myeloid diff 2 inconclusive and MPTP counter 57.
For COc1ccc(CNC(=O)C[C@H]2C[C@H](C(=O)N3CCCCC3)[C@@]3(C)c4[nH]c5cc(CCC(=O)N(C)C)ccc5c4CCN3C2=O)cc1OC the results were GRIN3A LBD mod inactive, MPTP block inactive, rCAG binder inactive, FAS TE block inactive and Myeloid diff 2 inactive.
